# Sampled rows, rich in hits. Any-hit rate of the full collection: about 13%.
# CHOP inh = CHOP inhibition in unfolded protein response. AID 2732. inhibition, % at 10 µM. actives 3.8% (n = 220,000). CHO-K1 CHOP-promoter luciferase, tunicamycin-induced, 15-18 h;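 active means compounds that reduced the stress-induced luciferase reporter signal by more than about 70% of percent inhibition, limit read from the data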;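 further: 0% = tunicamycin plus vehicle and 100% = wells without tunicamycin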
# RAM network inh = yeast RAM network inhibition; S. cerevisiae dse1pr::URA3 reporter, 5-FOA growth OD615, 2 d; analog-sensitive cbk1-as2 kinase mutant strain; inhibition, % at 50 µM; actives 1.8% (n = 190,000); AID 868;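 active means inhibition above a set limit, 3 SD over mean compound inhibition, cut at about 8.4% in these data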;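 further: 0% = DMSO-only wells with no growth and 100% = 10 µM 1-NA-PP1 full growth; inhibition rescues growth on 5-FOA so higher OD means more RAM inhibition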
# WT yeast gro inh = growth inhibition of WT yeast, mitochondrial fusion screen; mitochondrial fusion phenotypic screen, WT strain; inhibition, % at 10 µM; actives 2.1% (n = 190,000); AID 1362; in the data active means inhibition above about 58%; tested in S. cerevisiae
# L major viab = Leishmania major promastigote growth inhibition; Leishmania major promastigotes, resazurin fluorescence viability; inhibition, % at 10 µM; actives 9% (n = 200,000); AID 1063; in the data active means inhibition above about 50%;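 further: promastigotes grown with compound for 44 hours at 28 °C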
# CHOP inh conf = confirmation of CHOP induction inhibitors. shares compounds with CHOP inh. CHO-CHOP promoter luciferase reporter, tunicamycin-induced, luminescence. inhibition, % at 10 µM. actives 45% (n = 2,100). AID 504437;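 active means mean of three repeat readings of reporter signal inhibition above a set limit, cut at about 70% in these data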;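 further: 0% = tunicamycin plus vehicle and 100% = wells lacking tunicamycin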
# Starred values were filed as active, the others as inactive; nt = not tested or not shown.
SMILES,CHOP inh,RAM network inh,WT yeast gro inh,L major viab,CHOP inh conf
O=C(CCl)N(c1ccccc1)C1CCCCC1,107*,2,-5,89*,16
COC(=O)[C@@H]1C[C@@]2(O)[C@@H](O)[C@@H](O)[C@@H](O)C[C@H]2N1C/C=C/c1ccccc1,4,nt,nt,nt,nt
O=C(CN1C(=O)S/C(=C\c2ccc(Cl)cc2)C1=O)NNC(=O)c1ccccc1O,106*,3,-2,-9,14
COCCn1c(SCC(=O)Nc2cc(C(C)(C)C)nn2-c2ccccc2)nnc1-c1ccncc1,13,3,11,-3,nt
O=C(NNC(=O)C1CCCN(c2ncccn2)C1)c1ccncc1 (stereo unspecified),21,0,8,-8,nt
COC(=O)c1ccc2nc(NC(=O)C(C)C)sc2c1,-22,4,-8,6,nt
O=C(Nc1ccc2c(c1)OCCO2)c1cc(-c2ccccn2)nc2ccc(Br)cc12,101*,2,2,-2,2
O=C(/C=C/c1cccc(Cl)c1)c1nc2ccccc2[nH]1,102*,1,8,100*,-123
O=[N+]([O-])c1cc(-c2ncccn2)c([N+](=O)[O-])s1,109*,-1,6,5,-112
O=C(Nc1cccc(Cl)c1)NC1(C(=O)NCc2cccs2)CCCCC1,104*,5,8,62*,24
Cc1ccccc1C(=O)Nc1ccc(C(=O)NNC(=O)CCCOc2ccc(Cl)cc2Cl)cc1,113*,3,-18,-5,6
Cc1cc(C)n(CC(=O)NCc2cc(-c3nn(C)c(=O)c4ccccc34)ccc2C)n1,13,3,-15,-3,nt
O=C1[C@H]2[C@H](ON3CCCC[C@H]23)C(=O)N1c1ccc(Cl)cc1,8,-1,4,-8,nt
CC(NC(=O)COC(=O)c1ccc2c(c1)S(=O)(=O)N=C1CCCCCN12)C12CC3CC(CC(C3)C1)C2 (stereo unspecified),104*,2,-14,-5,-18
Cc1cccc(N2CCN(C(=O)CS(=O)(=O)Cc3nc(-c4ccccc4F)oc3C)CC2C)c1 (stereo unspecified),98*,1,20,7,80*
O=C(c1ccc(Cl)c(S(=O)(=O)N2CCCC2)c1)N1CCN(c2ccccc2F)CC1,12,0,16,-5,nt
Cc1ccc2nc(NC(=O)CSCC(=O)OCC(=O)c3ccc(Br)cc3)sc2c1,100*,4,1,-7,107*
Cc1ccc(C(=O)ONc2ccc(N=O)cc2)cc1,19,3,14,10,nt
C=C(C)C(=O)OC1(C(F)(F)F)Oc2cc(C)ccc2NC1=O (stereo unspecified),109*,-2,23,-2,116*
CCn1c(SCC(=O)N2CCc3ccccc3C2)nc2sc(C)c(C)c2c1=O,12,3,8,-4,nt
CCS(=O)(=O)Nc1ccc(C2=NN(C(=O)c3ccco3)C(c3cccc(F)c3)C2)cc1 (stereo unspecified),11,8,5,35,nt
CC(CCc1ccccc1)NC(=O)c1cccs1 (stereo unspecified),22,0,1,-1,nt
CCCc1nc(SCC(=O)Nc2ccccc2)c2c(=O)n(C)c(=O)n(C)c2n1,99*,6,0,-7,23
CCOC(=O)/C(C#N)=C\C1=C(N2CCOCC2)CC(C)(C)OC1,21,1,-11,-3,nt
CCOc1cc(N2CCOCC2)c(OCC)cc1NC(=O)c1cc(-c2ccco2)nc2ccccc12,105*,2,-3,-2,67
SMILES,CHOP inh,RAM network inh,WT yeast gro inh,L major viab,CHOP inh conf
CCOC(=O)c1ccc(NC(=O)CCc2nc(-c3cccc(C)c3)no2)cc1,98*,6,-13,4,45
COc1cc(/C=C(/C#N)c2nc3ccccc3c(=O)[nH]2)ccc1O,102*,3,-4,17,112*
CSc1c(CC(=O)Nc2ccccc2C(F)(F)F)n(Cc2ccccc2)c2ccccc12,61,8,-6,4,nt
CC(C)(C)c1ccc(NC(=O)C(=O)C2C(=O)Nc3ccccc32)cc1 (stereo unspecified),101*,2,-15,4,48
COc1cc(NC(=O)Cn2c(C)cc3ccccc3c2=O)cc(OC)c1OC,97*,3,-8,0,20
CC(=O)Nc1c(N)c2ccccc2oc1=O,16,1,-2,-4,nt
CC1CC(C)(C)NC(=S)N1CC(=O)N1CCN(Cc2ccc3c(c2)OCO3)CC1 (stereo unspecified),14,0,14,-5,nt
Oc1ccc(/C=N/Nc2nc(N3CCCCCC3)nc(N3CCCCCC3)n2)c(O)c1,103*,4,74*,8,98*
CCOc1cccc(CN2CCN(c3cccc(C(F)(F)F)c3)CC2)c1O,100*,0,31,37,79*
O=C(N/N=C/c1cccc([N+](=O)[O-])c1)c1cccc2cc[nH]c12,101*,3,3,-2,-14
COc1ccc(OC)c(N(CC(=O)N2CCC(C)CC2)S(=O)(=O)c2ccc(OC)c(OC)c2)c1,12,1,-7,2,nt
COc1ccc2oc(C(=O)OCC(=O)/C(C#N)=C(\C)N)c(C)c2c1,29,5,0,-3,nt
CC1CCN(C(=O)/C(=C/c2ccccc2Cl)c2ccccc2)CC1,101*,1,47,3,88*
Cc1cc(C2=NNC(=NC3CC3)SC2)c(C)n1-c1ccccc1,106*,2,4,18,121*
Cc1ccc(/C=C2\SC(=S)N(CCCC(=O)Nc3ccc(O)cc3)C2=O)cc1,100*,nt,nt,nt,114*
Cn1c(SCc2nc(-c3ccc(Cl)cc3)no2)nnc1-c1ccccc1,17,2,10,-7,nt
NC(=O)c1cc(-c2ccccc2)nc(N2CCCCCC2)n1,103*,6,4,14,108*
CCN1CCc2c(sc(NC(=S)NC(=O)c3ccco3)c2C(N)=O)C1,-7,nt,nt,nt,nt
COc1ccccc1C(=O)NC(=Nc1nc2ccccc2o1)NC(=O)c1ccccc1OC,106*,5,33,100*,134*
O=C(c1ccc2c(c1)OCO2)N1CCC2(CC1)Oc1ccc(F)cc1C(=O)C21CC(c2ccccc2)=NO1 (stereo unspecified),17,nt,nt,nt,nt
COC(=O)/C(=C1/Oc2cc(C)oc(=O)c2S1)C(F)(F)F,111*,2,27,49,112*
COc1ccccc1NC(=O)c1c(N=Cc2ccccc2O)cnn1C,101*,0,10,-5,14
CC(=O)C1=C(C)OC(N)=C(C#N)C1c1cc([N+](=O)[O-])ccc1Cl (stereo unspecified),-19,nt,nt,nt,nt
C/C(=N\Nc1nc2ccccc2[nH]1)c1ccc([N+](=O)[O-])cc1,102*,nt,nt,nt,26
Cc1nc(SCC(=O)Nc2ccc(F)cc2)c(C#N)c(C)c1CC(=O)c1ccc(Br)cc1,103*,4,19,-3,97*
SMILES,CHOP inh,RAM network inh,WT yeast gro inh,L major viab,CHOP inh conf
Cc1cccc(Nc2nc(N)c([N+](=O)[O-])c(N3CCC(C)CC3)n2)c1,104*,0,32,15,30
N#Cc1c(-c2cccc(Br)c2)cc(-c2cccnc2)nc1N,104*,1,-3,3,49
COc1ccc(-n2c(O)c(/C=N/NS(=O)(=O)c3cccc([N+](=O)[O-])c3)c3ccccc3c2=O)cc1OC,8,5,-5,2,nt
COc1ccccc1NC(=S)NCCc1ccc(Cl)cc1,5,-1,-1,15,nt
Cc1cc(C)n2nc(C(=O)Nc3ccc(S(=O)(=O)N(C)C)cc3)nc2n1,11,nt,nt,nt,nt
COc1ccc(OC)c(S(=O)(=O)NCCc2csc(-c3cccnc3)n2)c1,-28,nt,nt,nt,nt
